How the values were obtained:
Settings in all cases: concentration: 1 μM, replicates: in singlicate; n = 1
[1] = tested on: MAP4K3
[2] = tested on: MAP4K4
[3] = tested on: MAP4K5
[4] = tested on: MAPKAPK2
[5] = tested on: MAPKAPK5
[6] = tested on: MARK1
[7] = tested on: MARK2
[8] = tested on: MARK3
[9] = tested on: MARK4
[10] = tested on: MAST1
[11] = tested on: T1, MEK1
T1 construct: gene MAP2K1

[12] = tested on: T2, MEK2
T2 construct: gene MAP2K2

[13] = tested on: T3, MEK3
T3 construct: gene MAP2K3

[14] = tested on: T4, MEK4
T4 construct: gene MAP2K4

[15] = tested on: T5, MEK5
T5 construct: gene MAP2K5

[16] = tested on: T6, MEK6
T6 construct: gene MAP2K6

[17] = tested on: MELK
[18] = tested on: MERTK
[19] = tested on: MET
[20] = tested on: T7, MINK
T7 construct: gene MINK1
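Also: KINOMEscan kinase panel screen.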

SMILES | %Inh [1] [%] | %Inh [2] [%] | %Inh [3] [%] | %Inh [4] [%] | %Inh [5] [%] | %Inh [6] [%] | %Inh [7] [%] | %Inh [8] [%] | %Inh [9] [%] | %Inh [10] [%] | %Inh [11] [%] | %Inh [12] [%] | %Inh [13] [%] | %Inh [14] [%] | %Inh [15] [%] | %Inh [16] [%] | %Inh [17] [%] | %Inh [18] [%] | %Inh [19] [%] | %Inh [20] [%]
Cn1cc(-c2ccc3c(c2)CCN3C(=O)Cc2ccccc2Cl)c2c(N)ncnc21 [GSK2608885] | 70 | 58 | 96.3 | 0 | 3 | 16 | 0 | 46 | 19 | 0 | 70 | 90.6 | 3 | 17 | 99.7 | 47 | 0 | 93.2 | 88 | 8
Cl.Oc1cccc(Nc2ccnc3cc(-c4ccncc4)ccc23)c1 [GW494601] | 0 | 47 | 20 | 0 | 0 | 6 | 0 | 0 | 10 | 51 | 33 | 100 | 0 | 18 | 99.8 | 0 | 0 | 46 | 0 | 79
c1ccc(-c2n[nH]cc2-c2ccnc3ccccc23)nc1 [GW271431] | 16 | 23 | 3 | 9 | 0 | 0 | 0 | 0 | 6 | 0 | 0 | 0 | 0 | 32 | 30 | 0 | 10 | 34 | 0 | 54
c1ccc(-c2cc(-c3c[nH]nc3-c3ccccn3)ccn2)cc1 [GW576604] | 0 | 22 | 0 | 6 | 0 | 0 | 0 | 0 | 0 | 13 | 0 | 0 | 0 | 16 | 41 | 0 | 1 | 0 | 13 | 71
N#Cc1c(N2CCOCC2)sc(-c2ccn[nH]2)c1-c1ccc(Cl)cc1 | 0 | 0 | 0 | 0 | 2 | 1 | 0 | 27 | 0 | 53 | 5 | 9 | 12 | 0 | 29 | 0 | 0 | 0 | 0 | 12
O=C(NCCNc1ccnc(Nc2ccc(F)cc2)n1)Nc1ccccc1F [GSK1379880] | 0 | 0 | 0 | 12 | 0 | 0 | 0 | 0 | 0 | 0 | 0 | 0 | 0 | 26 | 30 | 0 | 0 | 7 | 0 | 0
CCc1nc(-c2cccc(C)c2)c(-c2ccnc(NCc3ccccc3)c2)s1 | 0 | 12 | 0 | 0 | 0 | 0 | 1 | 0 | 0 | 0 | 0 | 1 | 0 | 9 | 1 | 6 | 0 | 0 | 0 | 2
COCCNC(=O)c1ccc(-c2cc(C(=O)NC3CC3)cc(F)c2C)cc1 [GW868318] | 14 | 3 | 6 | 8 | 5 | 27 | 0 | 25 | 9 | 68 | 25 | 32 | 29 | 34 | 53 | 0 | 0 | 0 | 0 | 23
CN1c2ccc(CNc3ccc(F)cc3)cc2-c2c(cnn2C)S1(=O)=O | 8 | 0 | 0 | 0 | 0 | 3 | 0 | 0 | 11 | 0 | 11 | 18 | 13 | 22 | 31 | 0 | 0 | 0 | 0 | 26
Cc1cccc(-c2nc(-c3ccc(S(C)(=O)=O)cc3)sc2-c2ccncc2)c1 | 0 | 30 | 0 | 1 | 0 | 34 | 0 | 0 | 31 | 31 | 2 | 1 | 0 | 27 | 12 | 14 | 5 | 12 | 10 | 16
NCC(NC(=O)c1cc(-c2cn[nH]c2)c(-c2ccnc3[nH]ccc23)s1)c1ccccc1.O=C(O)C(F)(F)F.O=C(O)C(F)(F)F (centres unmarked) [GSK1325775] | 6 | 31 | 25 | 0 | 0 | 0 | 25 | 0 | 0 | 0 | 0 | 11 | 82 | 35 | 80 | 24 | 38 | 0 | 0 | 59
COc1cc2ncn(-c3cc(OCc4sccc4Cl)c(C(N)=O)s3)c2cc1OC [GSK448459] | 50 | 0 | 99.1 | 0 | 0 | 0 | 0 | 0 | 0 | 0 | 0 | 0 | 0 | 15 | 99.8 | 0 | 0 | 23 | 8 | 50
NS(=O)(=O)c1cccc(-c2ccc3ncc(N4CCOCC4)nc3c2)c1 [GSK1535721] | 0 | 0 | 0 | 7 | 0 | 0 | 11 | 0 | 0 | 0 | 11 | 0 | 0 | 23 | 16 | 4 | 17 | 9 | 0 | 27
Fc1ccc(-c2ncn(CCCN3CCOCC3)c2-c2ccccn2)cc1 [SB-211742] | 0 | 2 | 0 | 0 | 0 | 0 | 0 | 30 | 24 | 18 | 6 | 31 | 0 | 0 | 0 | 0 | 18 | 0 | 13 | 0
COc1cc2c(cc1OCCN1CCN(C)CC1)ncc1c3ccc(C#N)cc3[nH]c21 | 12 | 59 | 22 | 0 | 0 | 7 | 29 | 0 | 0 | 97.2 | 34 | 80 | 9 | 0 | 99.9 | 11 | 51 | 0 | 0 | 93
O=c1cc(N2CCOCC2)nc2n(Cc3cccc4ccccc34)ccn12 [GSK2333389] | 6 | 15 | 10 | 3 | 0 | 0 | 0 | 22 | 1 | 0 | 0 | 0 | 0 | 3 | 18 | 0 | 0 | 23 | 0 | 0

— publication PMC5540273 (PLoS ONE, 2017)
